Test systems include HCT-15 colon; HT29 colon; SNB-19 CNS; U251 CNS; PC-3 prostate; SK-MEL-5 melanoma; UACC-62 melanoma; SK-MEL-28 melanoma; SK-MEL-2 melanoma; EKVX NSCLC; SN12C renal; UO-31 renal; TK-10 renal; ACHN renal; CAKI-1 renal; A498 renal; MOLT-4 leukemia; LOX IMVI melanoma; CCRF-CEM leukemia.
Common to all, as to assay: NCI-60 one-dose screen, 48 h (100 = growth as untreated, 0 = no growth, -100 = all killed)
Settings in all cases: 10 µM unless noted

Data on eight compounds can be found in PubChem BioAssay (NCI).

The panel holds about 83,000 compounds, 20% with a hit somewhere; the sample as a whole holds those more often.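 Activity criterion: percent growth below 10, measured after cells in 96-well plates were exposed to a single compound concentration for 48 hours.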 Unmarked numbers belong to inactive results. Calls of active or inactive are those of the source.

Take `Cc1ccc(-c2cc3nc(-c4ccccc4)nc(C(Cl)Cl)n3n2)cc1`: the growth in the test on HCT-15 colon was -30.4% (active); with HT29 colon, -47.1% (active); in the test with SNB-19 CNS, -40.1% (active); with U251 CNS, -83.5% (active); with PC-3 prostate, -76% (active); in the test with SK-MEL-5 melanoma it was 83.9%. For the same compound, the growth in the test on UACC-62 melanoma was -65.3% (active); with SK-MEL-28 melanoma, 34.6%; in the test on SK-MEL-2 melanoma it was 26.7%; with EKVX NSCLC, -68% (active); in the test on SN12C renal it was 55.5%; in the test on UO-31 renal, -99.7% (active). The growth is -97.9% (active) with TK-10 renal; -99.3% (active) in the test on ACHN renal; -86.4% (active) in the test with CAKI-1 renal; -73.8% (active) in the test with A498 renal; 89.3% in the test with MOLT-4 leukemia.

For the compound `CN1CCN(CCCOc2ccc3nc(Nc4ccc(Cl)c(C(F)(F)F)c4)ccc3c2)CC1`, the growth in the test with HCT-15 colon is 2.44% (active); in the test on HT29 colon, -37.5% (active); with SNB-19 CNS it was 66%; with U251 CNS, 23.3%; in the test with PC-3 prostate, 40.6%; in the test on SK-MEL-5 melanoma, 76.9%. For the same compound, the growth was -83.7% (active) in the test with LOX IMVI melanoma; 89.9% in the test on SK-MEL-2 melanoma; 71.8% with EKVX NSCLC; 63.9% in the test on SN12C renal; 69.6% in the test with UO-31 renal; 75.9% in the test on TK-10 renal. Also, the growth in the test with ACHN renal is 55.9%; in the test with CAKI-1 renal, 83.8%; in the test with A498 renal it was 101%; in the test on MOLT-4 leukemia, 19.1%.

On to `COc1c2occc2c(OC)c2c(=O)c(-c3cc(-c4ccc(F)cc4)c(C#N)c(N)n3)c(C)oc12`, for which the growth was 31.4% in the test with HCT-15 colon; 14.2% in the test on HT29 colon; 51.2% in the test with SNB-19 CNS; 30.6% with U251 CNS; 22.8% in the test with PC-3 prostate; 37.1% in the test on SK-MEL-5 melanoma. The growth is 6.13% (active) with LOX IMVI melanoma; 59.9% in the test on SK-MEL-2 melanoma; 32% in the test with EKVX NSCLC; 39.5% in the test with SN12C renal; 25.3% with UO-31 renal; 53.7% in the test on TK-10 renal. Also, the growth is 41.8% in the test on ACHN renal, 50.5% with CAKI-1 renal, 25.7% with A498 renal and 5.86% (active) in the test on MOLT-4 leukemia.

Turning to `ClC(Cl)c1nc(-c2ccccc2)nc2cc(-c3ccccc3)nn12`, the growth in the test on HCT-15 colon is 7.78% (active); in the test on HT29 colon, 2.11% (active); in the test with SNB-19 CNS, 55.7%; with U251 CNS, 14.6%; with PC-3 prostate it was 35.4%; in the test with SK-MEL-5 melanoma, 90.4%. Also, the growth in the test on UACC-62 melanoma is 62.8%; in the test with SK-MEL-28 melanoma it was 107%; with SK-MEL-2 melanoma, 103%; in the test on EKVX NSCLC, 58.6%; with SN12C renal it was 72.1%; in the test on UO-31 renal it was 58.7%. For the same compound, the growth with TK-10 renal is 21.6%; in the test on ACHN renal, 46.2%; with CAKI-1 renal it was 50.6%; in the test on A498 renal it was 80.7%; in the test with MOLT-4 leukemia it was 101%.

Take `CCC1=CCC[C@@]2(C)CCC[C@@]3(C)CCCC(C)(C)[C@]1([O-])[O+]32`: the growth with HCT-15 colon is 108%; in the test with HT29 colon, 102%; with SNB-19 CNS, 102%; in the test with U251 CNS it was 103%; in the test with PC-3 prostate, 96.5%; in the test on SK-MEL-5 melanoma, 101%. For the same compound, the growth was 103% in the test with UACC-62 melanoma; 96.8% in the test on SK-MEL-28 melanoma; 110% with SK-MEL-2 melanoma; 106% with SN12C renal; 100% with UO-31 renal; 109% in the test on TK-10 renal. The growth is 105% with ACHN renal; 94.7% in the test on CAKI-1 renal; 83.3% with A498 renal; 127% in the test with CCRF-CEM leukemia; 104% in the test with MOLT-4 leukemia.

`O=C(NCCNc1nccc(-n2ccc3cccnc32)n1)c1ccc(C(F)(F)F)cc1`: the growth in the test with HCT-15 colon was 104%; in the test on HT29 colon it was 113%; in the test on SNB-19 CNS it was 104%; in the test with U251 CNS, 99.8%; in the test on PC-3 prostate it was 102%; with UACC-62 melanoma it was 94.6%. For the same compound, the growth in the test on LOX IMVI melanoma was 99.4%; in the test on SK-MEL-28 melanoma, 105%; in the test with SK-MEL-2 melanoma, 108%; in the test with EKVX NSCLC it was 94.2%; with SN12C renal, 98.7%; in the test with UO-31 renal it was 84%. The growth with TK-10 renal is 134%; with ACHN renal it was 97.6%; in the test with A498 renal, 108%; with CCRF-CEM leukemia, 101%; in the test on MOLT-4 leukemia, 104%.

As to `S=C(S)NCCc1c[nH]c2ccccc12`, the growth in the test on HCT-15 colon was 97.2%; with HT29 colon, 110%; with SNB-19 CNS, 96.3%; in the test with U251 CNS, 108%; in the test on PC-3 prostate it was 91.4%; with UACC-62 melanoma it was 88.4%. In addition, the growth in the test with LOX IMVI melanoma was 87.2%; in the test with SK-MEL-28 melanoma, 113%; in the test with SK-MEL-2 melanoma it was 99.6%; in the test on EKVX NSCLC it was 100%; in the test on SN12C renal it was 91.8%; in the test with UO-31 renal it was 62.8%. In addition, the growth is 128% with TK-10 renal, 101% in the test with ACHN renal, 81.2% with CAKI-1 renal and 93.6% in the test with MOLT-4 leukemia.

`CN1C(=O)N(C)C2C1NN=c1s/c(=C\C=C\c3ccccc3)c(=O)n12` (stereo not drawn): the growth is 32.4% in the test with HCT-15 colon; 20.7% with HT29 colon; 57.9% in the test on SNB-19 CNS; 63.7% in the test with U251 CNS; 40.9% in the test on PC-3 prostate; 43.6% in the test with UACC-62 melanoma. Moreover, the growth in the test on LOX IMVI melanoma was 46.4%; in the test on SK-MEL-28 melanoma it was 68.4%; with SK-MEL-2 melanoma it was 61.6%; in the test on EKVX NSCLC it was 69.9%; with SN12C renal, 83.5%; with UO-31 renal, 70.3%. Besides, the growth is 80% with TK-10 renal; 63.8% in the test on ACHN renal; 46.1% in the test with CAKI-1 renal; 53.8% in the test with CCRF-CEM leukemia; 65.2% in the test on MOLT-4 leukemia.
